A word on the Inhibition: it is the percentage by which the read-out fell short of the control. Low readings indicate a weak effect, high ones a strong effect.

The text below walks through data of ChEMBL document CHEMBL1157539, “Thousands of chemical starting points for antimalarial lead identification” (Nature, 2010).

Each structure is given as a SMILES string.

Type in all cases: functional
For experiment [1], the system named is Plasmodium falciparum. Kind of experiment: GSK_TCMDC: Inhibition of Plasmodium falciparum 3D7 in whole red blood cells, using parasite LDH activity as an index of growth. Test compounds present at 2uM.
Experiment [2] deals with Plasmodium falciparum. As to the kind of experiment: GSK_TCMDC: Inhibition of Plasmodium falciparum Dd2 in whole red blood cells, using parasite LDH activity as an index of growth. Test compounds present at 2uM.
Experiment [3] relates to HepG2. Kind of experiment: GSK_TCMDC: Percent inhibition of human HepG2 cell line. Test compounds present at 10uM.

For `COc1cc(C(=O)Nc2nc3ccccc3[nH]2)ccc1OCC(=O)Nc1cccc(C(F)(F)F)c1`, the Inhibition in experiment [1] is 100%; in experiment [2] it was 33%; in experiment [3], 33%.

Turning to `COCCNCc1cccc(C#Cc2cc3ncnc(Nc4ccc(OCc5cccc(F)c5)c(Cl)c4)c3s2)n1`, the Inhibition in experiment [1] came to 99%; in experiment [2] it was 52%; in experiment [3], 35%.

Regarding `c1ccc(CNc2cc(-c3ccccn3)nc(-c3ccccn3)n2)cc1`, the Inhibition in experiment [1] came out at 84%; in experiment [2], 89%; in experiment [3], 88%.

Regarding `Cc1nc(C)c(-c2ccc(Oc3ccc(OC(F)(F)F)cc3)cc2)c(O)c1I`, the Inhibition in experiment [1] came out at 95%; in experiment [2], 96%; in experiment [3], 3%.

On to `Cc1cc(-c2ccc(CNCc3ccsc3)cc2)ccc1S(=O)(=O)NCCN1CCCC1.O=C(O)C(F)(F)F`, for which the Inhibition in experiment [1] is 99%; in experiment [2] it was 49%; in experiment [3] it was 57%.

Take `COC(=O)c1cc(C(=O)CN(Cc2ccccc2)C(C)C)ccc1O.Cl`: the Inhibition in experiment [1] was 97%; in experiment [2], 0%; in experiment [3] it was 7%.

For `Cc1cccc(CNc2nc(C)cc(N[C@@H](CC(C)C)C(=O)NCc3cccc(F)c3)n2)c1.O=C(O)C(F)(F)F`, the Inhibition was 91% in experiment [1], 32% in experiment [2] and 13% in experiment [3].

Consider `O=C(Nc1ccc(F)c(Cl)c1)c1cc([N+](=O)[O-])cc2cn[nH]c12`, for which the Inhibition in experiment [1] stood at 100%; in experiment [2], 67%; in experiment [3], 32%.

`CC(=O)Nc1ccc(-c2nc3ccc(-c4nc5ccc(NC(C)=O)cc5[nH]4)cc3[nH]2)cc1`: the values for the Inhibition in experiment [1], in experiment [2] and in experiment [3] were 99%, 99% and 0%, respectively.

For the compound `Cc1cccc2nc(-c3cccc(-c4ccc(NC(=O)Nc5ccc(Cl)cc5)cc4)c3)[nH]c12`, the figures for the Inhibition in experiment [1], in experiment [2] and in experiment [3] were 100%, 96% and 63%, respectively.

With `CN(C)CCNC(=O)c1ccc(-c2ccc3c(Nc4ccccc4)c(C(N)=O)cnc3c2)cc1`, the Inhibition is 99% in experiment [1], 68% in experiment [2] and 9% in experiment [3].

Regarding `Cc1ccc(CNC(=O)[C@H](Cc2ccccc2)Nc2ccnc(NCC3CCCCC3)n2)cc1.O=C(O)C(F)(F)F`, the Inhibition in experiment [1] was 92%; in experiment [2] it was 61%; in experiment [3], 84%.

With `O=C(/C=C/c1ccc(Cl)c(Cl)c1)NCCCN1CCC(c2c[nH]c3ccccc23)CC1`, the Inhibition in experiment [1] worked out at 90%; in experiment [2], 5%; in experiment [3], 48%.

Take `CCCN(Cc1nnc(-c2cccs2)o1)C(=O)CSc1nnnn1-c1cc(C)cc(C)c1`: the Inhibition is on record as 92% in experiment [1], 71% in experiment [2] and 2% in experiment [3].

Take `Cc1cc(N2CCCC2)nc(Nc2ccc(NC(=O)c3ccccc3)cc2)n1`: the results for the Inhibition in experiment [1], in experiment [2] and in experiment [3] were 100%, 65% and 26%, respectively.

`CN(C)CCN(Cc1ccc(-c2ccc(CNCCc3ccccc3)cc2)nc1)C(=O)CCC1CCCC1.O=C(O)C(F)(F)F`: the Inhibition in experiment [1] turned out to be 96%; in experiment [2], 89%; in experiment [3], 98%.

For the compound `O=C(NCC1CCN(CCN2CCc3ccc4c(c3C2)OCO4)CC1)c1ccc(-c2ccc(C(F)(F)F)cc2)cc1`, the Inhibition in experiment [1] is listed as 93%; in experiment [2] it was 34%; in experiment [3], 66%.

As to `COc1cc(NCC(O)CNc2cc(Cl)nc3ccccc23)nc2ccccc12` (configuration not stated), the Inhibition in experiment [1] was 99%; in experiment [2], 99%; in experiment [3], 17%.

Turning to `CCNc1cc(C(=O)N[C@@H](Cc2ccccc2)[C@H](O)CN[C@@H](C)c2ccccc2)cc(N2CCCC2=O)c1`, the results for the Inhibition in experiment [1], in experiment [2] and in experiment [3] were 98%, 96% and 7%, respectively.

As for `CC(C)(C)c1ccc(NC(=O)c2ccc(CN3CCCN(Cc4cccc(O)c4)CC3)cc2)cc1.O=C(O)C(F)(F)F`, the Inhibition in experiment [1] is 100%; in experiment [2] it was 62%; in experiment [3] it was 54%.

As to `NS(=O)(=O)c1ccc(CNC(=O)c2cnc3c(O)cccc3c2Nc2cccc(NC(=O)c3ccc(Cl)c(Cl)c3)c2)cc1.O=C(O)C(F)(F)F`, the Inhibition in experiment [1] was 97%; in experiment [2], 35%; in experiment [3] it was 56%.

On to `COc1ccc(CNc2ncnc3c2[nH]c2ccc(F)cc23)cc1`, for which the figures for the Inhibition in experiment [1], in experiment [2] and in experiment [3] were 93%, 71% and 38%, respectively.

Consider `OC(Cn1ccnc1)(c1ccc(Cl)cc1Cl)C1CCCCC1` (configuration not stated), for which the Inhibition in experiment [1] is 98%; in experiment [2], 58%; in experiment [3], 7%.

In the case of `Cc1cccc2nc(-c3ccc(-c4cccc(CNCCCN5CCCC5=O)c4)cc3)[nH]c12.O=C(O)C(F)(F)F`, the Inhibition is given as 96% in experiment [1], 3% in experiment [2] and 6% in experiment [3].

As for `N#Cc1cccc(NC(=O)c2ccc(S(=O)(=O)NCC3CCCN3CC3CCCCC3)cc2)c1.O=C(O)C(F)(F)F` (configuration not stated), the values for the Inhibition in experiment [1], in experiment [2] and in experiment [3] were 88%, 18% and 25%, respectively.

Turning to `Cc1cc(NCCC(=O)NCCOc2ccccc2)nc(NCCc2ccccc2)n1.O=C(O)C(F)(F)F`, the Inhibition was 99% in experiment [1], 9% in experiment [2] and 0% in experiment [3].

As to `Cc1cc(N2CCCN(C)CC2)nc(Nc2ccc(Cl)cc2)n1`, the Inhibition is recorded as 96% in experiment [1], 11% in experiment [2] and 8% in experiment [3].

With `CN(C)CCOc1ccc(-c2cc(-c3ccc(Cl)c(O)c3)c(-c3ccncc3)[nH]2)cc1.Cl`, the Inhibition in experiment [1] is reported as 98%; in experiment [2], 92%; in experiment [3], 54%.

On to `Cc1ccc(Cc2cnc(CN3CCCCC3)c(O)c2)cc1.Cl`, for which the Inhibition came to 93% in experiment [1], 75% in experiment [2] and 4% in experiment [3].
